# According to PubChem BioAssay (NCI):
# The panel holds about 79,000 compounds, 15% with a hit somewhere; the sample as a whole holds those more often. Values without a mark were called inactive. Cut-off read from the data, not from the text of the source: active = growth inhibition above about 70%; inactive = the rest.
# Assay: NCI Yeast Anticancer Drug Screen. Data for the mec2-1 strain (AID 157)
# Details: S. cerevisiae mec2-1 strain, at 50.0 µM, active compounds read high
# Outline: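 Compounds were applied to mec2-1 yeast cells. Their growth was then compared with that of vehicle-treated cultures to give growth inhibition.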
row,SMILES,growth inhibition [%]
1,CC(=O)OC1CCC2(C)C(CCC3C2C(=O)C(Br)C2(C)C(C(C)=O)CCC32)C1 (configuration not stated),0.5
2,CCN(CC)C(=O)CCC1CCCCC1,-18.9
3,S=C(N1CCN(c2cccc(Cl)c2)CC1)N1CCN(c2cccc(Cl)c2)CC1,13.7
4,N#CC(=Nc1ccccc1)c1cccc(Br)c1,5.05
5,CCOC(=O)CCCCN(CC)CCCCC(=O)OCC,-1.5
6,Cc1c2c(cc3c1CCC1(C)C3CCC1C(C)/C=C/C(C)C(C)C)CC(O)CC2 (configuration not stated),11.8
7,O=C(O)COc1ccccc1-c1ccccc1,-13.7
8,CCOC(=O)c1cc2c(cn1)[nH]c1cccc(N)c12,-39.5
9,COc1cccc(N=Nc2c(-c3ccccc3)nn(C(=S)S)c2C)c1,0.6
10,Cc1cc2c(cc1C)NC(=O)CC(c1ccccc1)=N2,-7.8
11,CCCOC(=O)Nc1cccc(C)c1,-5.65
12,Cc1cc([NH-])c([NH-])cc1C.[Cl][Pt+2][Cl],-6.4

# Assay: NCI Yeast Anticancer Drug Screen. Data for the sgs1 mgt1 strain (AID 161);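 note: 0% = growth of cultures given vehicle only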
# Details: S. cerevisiae sgs1 mgt1 strain, at 50.0 µM, active compounds read high
# Outline: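 Percent growth inhibition was derived by comparing compound-exposed mutant yeast with vehicle-exposed cultures. The strain carries alterations in DNA damage repair.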
row,SMILES,growth inhibition [%]
1,COc1cccc(OC(=O)Nc2ccccc2)c1,-9.85
2,O=C1C(O)=C(Cl)C(=O)C(O)=C1Cl.[Zn+2],-10.2
3,O=CNCC(O)c1ccc2c(c1)[nH]c1ccccc12 (configuration not stated),-1.45
4,C1CCCCCC2=C(CCCC1)CCCO2,2.35
5,CSC1=NC=C(C#N)C2=NC(c3ccc(Cl)cc3)NN12 (configuration not stated),17.2
6,COc1cc(CCl)c(OC)cc1Cl,-1.4
7,CC(=O)CC(=O)Nc1ccc(C(=O)c2ccccc2)cc1,-13
8,O=C(N/C(=C\c1ccccc1[N+](=O)[O-])c1nc2ccccc2[nH]1)c1ccccc1,1.2
9,ClCC#CCCl,16.9
10,NS(=O)(=O)c1ccc(Nc2c3ccccc3nc3ncccc23)cc1,13.9
11,CCCCCNC(=O)CCC,25.6
12,Cc1ccc(N=C2C(c3ccccc3)=C(SC3=C(c4ccccc4)C(=Nc4ccc(C)cc4)c4ccccc43)c3ccccc32)cc1,3.9
13,CS(=O)(=O)OCC(CCl)(CCl)CCl,0.15
14,O=C(N=c1ccc2nc(=O)[nH]n(O)c-2c1)C(F)(F)F,-13.4
15,Cc1nc([N+](=O)[O-])cn1CC(=N)N,-16.1
16,NC1=C(Br)C(=O)c2[nH]c(=O)[nH]c(=O)c2C1=O,24.4
17,CC1(C)C(=NN=C(N)N)C(C)(C)C1=NN=C(N)N,-15.8
18,CC1OC(C)(c2ccccc2)OC1C (configuration not stated),27.1
19,COc1cccc(C(F)(F)F)c1,-10.3
20,c1ccc(CN(CCNc2ccccc2)c2ccccc2)cc1,46.2

row,SMILES,growth inhibition [%]
1,O=S(=O)(N=N/C=C1\C=CC=CN1O)c1cccs1,-8.25
2,Cc1noc(C)c1N=Nc1ccc2nonc2c1N,-14.1
3,NC(=O)C(=O)CC(=O)c1ccccc1NC1=CC(=O)C(=O)c2ccccc21,20.4
4,COc1ccccc1C=Nc1ccc(O)cc1,3.9
5,CC(CC(=N)N)NC(=O)C1CCC(N)=N1 (configuration not stated),2.15
6,CCN(CC)CCCC(C)Nc1ccnc2ccc3nn(C)nc3c12 (configuration not stated),-15.2
7,COc1ccc2c(c1)Cc1cc(N=[N+]([O-])c3ccc4c(c3)Cc3cc(OC)ccc3-4)ccc1-2,-17.9
8,Fc1ccc(Oc2nc3ccccc3nc2-c2ccccc2)cc1,-2.15
9,CC(=O)OC1CCC2(C)C(CCC3C2C(=O)C(Br)C2(C)C(C(C)=O)CCC32)C1 (configuration not stated),7.95
10,CCN(CC)C(=O)CCC1CCCCC1,-11.9
11,S=C(N1CCN(c2cccc(Cl)c2)CC1)N1CCN(c2cccc(Cl)c2)CC1,23
12,N#CC(=Nc1ccccc1)c1cccc(Br)c1,18.9
13,CCOC(=O)CCCCN(CC)CCCCC(=O)OCC,11.1
14,Cc1c2c(cc3c1CCC1(C)C3CCC1C(C)/C=C/C(C)C(C)C)CC(O)CC2 (configuration not stated),2.6
15,O=C(O)COc1ccccc1-c1ccccc1,-10.6
16,CCOC(=O)c1cc2c(cn1)[nH]c1cccc(N)c12,7.05
17,COc1cccc(N=Nc2c(-c3ccccc3)nn(C(=S)S)c2C)c1,17.6
18,Cc1cc2c(cc1C)NC(=O)CC(c1ccccc1)=N2,4.15
19,CCCOC(=O)Nc1cccc(C)c1,-15.7
20,Cc1cc([NH-])c([NH-])cc1C.[Cl][Pt+2][Cl],-0.15

# Assay: NCI Yeast Anticancer Drug Screen. Data for the cln2 rad14 strain (AID 165);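 note: 0% = growth equal to vehicle treated cultures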
# Details: S. cerevisiae cln2 rad14 strain, at 50.0 µM, active compounds read high
# Outline: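 Strain: cln2 rad14 yeast, altered in cell cycle control and DNA damage repair. Read-out: growth inhibition vs vehicle.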
row,SMILES,growth inhibition [%]
1,COc1cccc(OC(=O)Nc2ccccc2)c1,-41.3
2,O=C1C(O)=C(Cl)C(=O)C(O)=C1Cl.[Zn+2],-9.1
3,O=CNCC(O)c1ccc2c(c1)[nH]c1ccccc12 (configuration not stated),-10.3
4,C1CCCCCC2=C(CCCC1)CCCO2,-19.3
5,CSC1=NC=C(C#N)C2=NC(c3ccc(Cl)cc3)NN12 (configuration not stated),16.3
6,COc1cc(CCl)c(OC)cc1Cl,-35.6
7,CC(=O)CC(=O)Nc1ccc(C(=O)c2ccccc2)cc1,1.5
8,O=C(N/C(=C\c1ccccc1[N+](=O)[O-])c1nc2ccccc2[nH]1)c1ccccc1,-1.15
9,ClCC#CCCl,4.3
10,NS(=O)(=O)c1ccc(Nc2c3ccccc3nc3ncccc23)cc1,-11.8
11,CCCCCNC(=O)CCC,5.6
12,Cc1ccc(N=C2C(c3ccccc3)=C(SC3=C(c4ccccc4)C(=Nc4ccc(C)cc4)c4ccccc43)c3ccccc32)cc1,15.2
13,CS(=O)(=O)OCC(CCl)(CCl)CCl,3.2
14,O=C(N=c1ccc2nc(=O)[nH]n(O)c-2c1)C(F)(F)F,-10.3
15,Cc1nc([N+](=O)[O-])cn1CC(=N)N,-5.15
16,NC1=C(Br)C(=O)c2[nH]c(=O)[nH]c(=O)c2C1=O,-4
17,CC1(C)C(=NN=C(N)N)C(C)(C)C1=NN=C(N)N,29.3
18,CC1OC(C)(c2ccccc2)OC1C (configuration not stated),-26.5
19,COc1cccc(C(F)(F)F)c1,-6.85
20,c1ccc(CN(CCNc2ccccc2)c2ccccc2)cc1,5.1

row,SMILES,growth inhibition [%]
1,O=S(=O)(N=N/C=C1\C=CC=CN1O)c1cccs1,-1.15
2,Cc1noc(C)c1N=Nc1ccc2nonc2c1N,16.5
3,NC(=O)C(=O)CC(=O)c1ccccc1NC1=CC(=O)C(=O)c2ccccc21,30.4
4,COc1ccccc1C=Nc1ccc(O)cc1,-26.6
5,CC(CC(=N)N)NC(=O)C1CCC(N)=N1 (configuration not stated),-1.6
6,CCN(CC)CCCC(C)Nc1ccnc2ccc3nn(C)nc3c12 (configuration not stated),2.25
7,COc1ccc2c(c1)Cc1cc(N=[N+]([O-])c3ccc4c(c3)Cc3cc(OC)ccc3-4)ccc1-2,-80
8,Fc1ccc(Oc2nc3ccccc3nc2-c2ccccc2)cc1,5.55
9,CC(=O)OC1CCC2(C)C(CCC3C2C(=O)C(Br)C2(C)C(C(C)=O)CCC32)C1 (configuration not stated),16.9
10,CCN(CC)C(=O)CCC1CCCCC1,-39.3
11,S=C(N1CCN(c2cccc(Cl)c2)CC1)N1CCN(c2cccc(Cl)c2)CC1,9.6
12,N#CC(=Nc1ccccc1)c1cccc(Br)c1,15.4
13,CCOC(=O)CCCCN(CC)CCCCC(=O)OCC,-2.25
14,Cc1c2c(cc3c1CCC1(C)C3CCC1C(C)/C=C/C(C)C(C)C)CC(O)CC2 (configuration not stated),-0.2
15,O=C(O)COc1ccccc1-c1ccccc1,-48.5
16,CCOC(=O)c1cc2c(cn1)[nH]c1cccc(N)c12,5.85
17,COc1cccc(N=Nc2c(-c3ccccc3)nn(C(=S)S)c2C)c1,-192
18,Cc1cc2c(cc1C)NC(=O)CC(c1ccccc1)=N2,3.3
19,CCCOC(=O)Nc1cccc(C)c1,0.4
20,Cc1cc([NH-])c([NH-])cc1C.[Cl][Pt+2][Cl],-0.3
